Screening results deposited in PubChem by National Center for Advancing Translational Sciences (NCATS).
Shown are actives, neighbours in structure and some others; about 2.1% of the full set was active somewhere.
aSyn yeast inh = alpha-synuclein toxicity inhibition in yeast | AID 652106 | Potency, µM (highest dose often 46.1 µM), inactives show at the highest dose growth rescue (activation), usual class: activators | Yeast expressing alpha-synuclein, growth rescue, BacTiter-Glo, 24 h | actives 0.14% (n = 370,000); further: % of control where 0% means no effect; nearly all actives have a fitted effect of over 65% in size
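Rescue of yeast growth: cells expressing toxic alpha-synuclein, induced in galactose at OD600 0.02, incubated with compound 24 h at 30 C. ATP luminescence quantified growth; inhibitors of toxicity appear as activators.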
Abeta rescue = A-beta toxicity reversal in yeast. yeast expressing A-beta42, growth rescue, OD600, 48 h; response scale: 0% DMSO, 100% iron-clioquinol control. Potency, µM (series often up to 46.1 µM), actives largely listed as activators. actives 0.063% (n = 410,000). AID 1347071; further: nearly all actives have a fitted effect of over 55% in size
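Yeast growth medium received pinned compounds, then yeast cells expressing toxic A-beta were added; plates incubated at 30 C for 48 hr. Growth read as absorbance at 600 nm, normalized to DMSO and equimolar FeCl3 plus clioquinol controls.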
FUS suppressor = rescues growth of FUS-expressing yeast. S. cerevisiae FUS-expressing, growth rescue, OD600, 24 h. Potency, µM (titrated, usually from 76.6 µM), most hits filed as activators. actives 0.24% (n = 390,000). AID 1347120;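 further: plate controls were DMSO vehicle for no effect and reference control for full effect; nearly all actives have a fitted effect of over 55% in size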
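Absorbance at 600 nm, taken 24hr after compound addition, measured rescue of FUS-yeast growth at 30C. Induction used 2% galactose with seeding at OD 0.005. Controls: CP55940 from 92uM final, DMSO only.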
TDP43 rescue = inhibitors of TDP-43 toxicity in yeast; Potency, µM (top dose mostly 46.1 µM), for the others: at the top dose growth rescue (activation), hits mostly activators; TDP-43 expressing yeast growth rescue, BacTiter-Glo, 24 h; actives 1.8% (n = 410,000); further: % of control where 0% means no effect; nearly all actives have a fitted effect of over 50% in size
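Cell-based yeast growth screen: TDP-43 expression induced in galactose, inoculum OD600=0.02 after raffinose pregrowth to mid-log. Read-out BacTiter-Glo luminescence at 24 hr, 30 deg C; inhibition of toxicity seen as signal increase.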
* marks the source's active call; other numbers are inactive results; [ ] = remark or other dose. The call rests on the fitted dose curve; in most records, active means well fitted curve in the direction sought with a large enough effect; inconclusive means small, poorly fitted or top-dose-only effect, or another doubt; inactive means no such curve, though single readings can be large; an effect the other way counts as inactive or inconclusive. Potency means the concentration at half of the fitted maximal effect.

O=C(Oc1ccc(Cl)cc1)c1ccc(N2CCOCC2)c([N+](=O)[O-])c1 was read as aSyn yeast inh 1%, Abeta rescue inactive and TDP43 rescue -6%.
Screening CC(=O)N1CCc2c(sc3c2c(=O)n(-c2cccc(Cl)c2)c(=O)n3Cc2ccc(F)cc2Cl)C1 returned Abeta rescue inactive, FUS suppressor inactive and TDP43 rescue 11µM*.
Screening O=C(Nc1nnc(-c2ccc(Cl)cc2)o1)Nc1ccccc1Cl returned aSyn yeast inh 1%, Abeta rescue inactive, FUS suppressor inactive and TDP43 rescue 23%.
`Cc1cccc(N2CCN(C(=O)C3CCN(C(=O)c4cc5sccc5n4C)CC3)CC2C)c1` (centres undefined) gave Abeta rescue inconclusive, FUS suppressor 32µM* and TDP43 rescue 20%.
For COc1ccc(NC(=O)c2cc(-c3cc(F)ccc3OCC3CCCO3)n[nH]2)c(C)c1 (centres undefined) the results were aSyn yeast inh -11%, Abeta rescue inactive, FUS suppressor inconclusive and TDP43 rescue 13µM*.
For Nn1c(SCC(=O)Nc2ccc(S(=O)(=O)Nc3nccs3)cc2)nnc1-c1ccco1 the results were FUS suppressor inactive.
Screening Fc1ccccc1CNc1ncnc2sccc12 returned aSyn yeast inh -2%, Abeta rescue inactive, FUS suppressor inactive and TDP43 rescue 11µM*.
For CCCCCCCCCCOC(=O)Cn1c(COc2ccccc2C)[n+](C)c2ccccc21 the results were aSyn yeast inh -52%, Abeta rescue inactive and FUS suppressor 40µM*.
`C/C(=N\Nc1nc2c(s1)CCCC2)c1ccccc1` gave aSyn yeast inh 7%, Abeta rescue inactive, FUS suppressor inconclusive and TDP43 rescue 20µM*.
Cc1nn(C)cc1CN(C)C(=O)CC12CC3CC(CC(C3)C1)C2 was read as aSyn yeast inh -1%, Abeta rescue inactive and TDP43 rescue 22µM*.
For COc1cc(C)ccc1C(=O)N1CCC(Oc2cccnc2)CC1 the results were FUS suppressor inactive.
`CC(C)Cn1c(-c2ccc(Br)cc2)c[nH]c1=S` gave aSyn yeast inh 10%, Abeta rescue 3.2µM*, FUS suppressor inactive and TDP43 rescue -15%[0.397 µM].
`Cc1cc(C)n2nc(NCc3cccc(Br)c3)nc2n1` gave aSyn yeast inh 2%, Abeta rescue inactive, FUS suppressor inactive and TDP43 rescue 14µM*.
`CC1CC(OC(=O)C2CCN(S(=O)(=O)c3ccc(F)cc3)CC2)C(=O)O1` (centres undefined) gave aSyn yeast inh -3%, Abeta rescue inactive, FUS suppressor inactive and TDP43 rescue -11%.
Screening O=C(C#Cc1ccccc1)c1ccc([N+](=O)[O-])cc1 returned aSyn yeast inh -14%, Abeta rescue inactive, FUS suppressor inactive and TDP43 rescue 11µM*.
For COc1cccc(-c2sc3ccc(OC)cc3c2C#CCC(C)O)c1 (centres undefined) the results were aSyn yeast inh -1%, Abeta rescue inactive, FUS suppressor inconclusive and TDP43 rescue 25µM*.
`O=C(C1CCCN1S(=O)(=O)c1ccccc1[N+](=O)[O-])N1CCN(c2ccccc2)CC1` (centres undefined) gave FUS suppressor inactive.
For Cc1ccccc1CNC(=O)CN1CCSc2ccccc21 the results were aSyn yeast inh 1%, Abeta rescue inactive, FUS suppressor inactive and TDP43 rescue 13%.
Cc1ccc2nc(N3CCN(c4cccc(C)c4C)CC3)c3nncn3c2c1 was read as Abeta rescue inactive, FUS suppressor inactive and TDP43 rescue 20%.
CCOC(=O)[C@]12CCCC=C1N(CCC1=CCCCC1)C(=O)[C@H](CC(=O)NCCc1ccccc1OC)C2 was read as aSyn yeast inh 6%, Abeta rescue inactive, FUS suppressor inactive and TDP43 rescue 20µM*.
`COc1ccc(NC(=O)c2cc(-c3cc(F)ccc3OC(C)C)n[nH]2)cc1OC` gave aSyn yeast inh 2%, Abeta rescue inactive, FUS suppressor inactive and TDP43 rescue 35µM*.
COC(CN1C(=O)C(O)=C(C(C)=O)C1c1ccccn1)OC (centres undefined) was read as aSyn yeast inh 0%, Abeta rescue inactive, FUS suppressor inactive and TDP43 rescue -6%.
Cc1cc(C=O)c(C)n1-c1ccc(N2CCCCC2)c([N+](=O)[O-])c1 was read as aSyn yeast inh -6%, Abeta rescue inactive, FUS suppressor inactive and TDP43 rescue 18µM*.
`Cc1ccc(-c2nc3ccc([N+](=O)[O-])cc3[nH]2)cc1` gave aSyn yeast inh 1%, Abeta rescue inactive, FUS suppressor inactive and TDP43 rescue 18µM*.
Screening O=C(Nc1ccc(F)cc1)c1ccc(Cn2nc(N3CCN(c4ccccc4)CC3)ccc2=O)o1 returned Abeta rescue inactive, FUS suppressor inconclusive and TDP43 rescue 22µM*.
For COCC(=O)N1CCC2CC1c1c(-c3ccc(C(F)(F)F)cc3)cccc12 (centres undefined) the results were aSyn yeast inh -2%, Abeta rescue inactive, FUS suppressor inactive and TDP43 rescue 10%.
`O=C(CC[C@H]1O[C@@H](n2cnc3c(NC(=O)c4ccccc4)ncnc32)[C@H](O)[C@@H]1O)NCC1CCCCC1` gave aSyn yeast inh -8%, Abeta rescue inactive, FUS suppressor inactive and TDP43 rescue inconclusive.
Screening COc1ccc(CN2C(=O)C(CC(=O)NCCN3CCOCC3)CC(C(=O)N3CCOCC3)=C2C)cc1 (centres undefined) returned aSyn yeast inh -5%, Abeta rescue inactive, FUS suppressor inactive and TDP43 rescue 14%.
For O=C(Cc1c(F)cccc1Cl)c1ccc(O)cc1O the results were aSyn yeast inh -2%, Abeta rescue inactive, FUS suppressor inactive and TDP43 rescue 16µM*.
Screening Cn1nc(-c2ccccc2)c(CO)c1Oc1cccc(C(F)(F)F)c1 returned aSyn yeast inh 4%, Abeta rescue inactive, FUS suppressor inactive and TDP43 rescue 11µM*.
Screening CCC(Oc1ccc(F)cc1)C(=O)Nc1nc2c(s1)CCCC2 (centres undefined) returned Abeta rescue inconclusive, FUS suppressor inactive and TDP43 rescue 11µM*.
COc1ccc(S(=O)(=O)Nc2cc3c4c(c2)CCN4C(=O)CC3)cc1OC was read as aSyn yeast inh -1%, Abeta rescue inactive, FUS suppressor inactive and TDP43 rescue 7%.
CCn1c(NC(=O)c2ccccc2)nc2ccccc21 was read as aSyn yeast inh 3%, Abeta rescue inactive, FUS suppressor inactive and TDP43 rescue inconclusive.
